Measured values reported in PubChem BioAssay AID1272365 (Small Molecule Screening Facility, UW Madison, 2023).
Several values for one entry are separate records, joined by “and”; a condition that tells them apart may be missing. Equal values may be shown once. Out of some 430,000 compounds screened, about 2,600 (0.6%) were called active. This is one part of a sample in which actives are shown more often than they occur. A number with no mark means an inactive call. No stated cut-off is given here; in the data, active means inhibition mostly above about 37% (no sharp cut-off); inactive means mostly below about 20%.

Each compound was assayed on PriA–SSB C-terminal tail interaction (Klebsiella pneumoniae) (assay: inhibitors of Klebsiella pneumoniae PriA binding to SSB C-terminal tail, primary screen, biochemical, AlphaScreen (AID 1272365;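 on inhibition: plate controls were negative control peptide for no effect and reference peptide for full effect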)). Conditions: AlphaScreen SSBct-PriA binding, biotinylated peptide; at 33 µM, stronger effect = higher value.

Compound | inhibition
O=C(c1cc(Cl)sc1Cl)N(CC1CCCO1)c1nc2c(F)cc(F)cc2s1 (stereo not given) | -20%
CN(C)[C@@H](CNC(=O)C(=O)Nc1ccc(F)c(Cl)c1)c1ccco1 | -17%
O=C(NN=Cc1cc(Cl)cc([N+](=O)[O-])c1O)c1cccc(S(=O)(=O)N2CCOCC2)c1 | 41.7% (active)
O=C(c1cc2ccccc2o1)N1CCN(C(=O)C2CC2c2ccccc2)CC1 (stereo not given) | 2%
COc1ccc(OC)c(NC(=O)CSc2nccn2-c2cccc(C(F)(F)F)c2)c1 | 10%
c1ccc(-c2nc3ccc4ncccc4c3nc2-c2ccccc2)cc1 | -12%
O=C(Oc1cccc(C(=S)N2CCOCC2)c1)c1cccc(Cl)c1 | 45.9% (active)
O=c1c2cc(-c3cccs3)nn2cnn1Cc1nc(-c2ccc(OCc3ccccc3)cc2)no1 | -16%
COc1ccc(-c2noc(CN3N=NC4C(=O)N(c5ccc(C)c(F)c5)C(=O)C43)n2)c(OC)c1 (stereo not given) | 6%
O=C(NNC(=S)Nc1ccccc1)c1cccc(S(=O)(=O)N2CCOCC2)c1 | -5.79%
O=C(C[C@@H]1C/C=C/CC[C@H](Cc2ccc(F)cc2)C(=O)OC[C@@H](Cc2ccccc2)NC1=O)NCCO | -9.28%
O=S(=O)(CCc1ccccc1)N1CCN(c2ccc(-c3ccccc3)nn2)CC1 | -3%
COC(=O)c1ccc(C=NN2C(C)CCCC2C)cc1 (stereo not given) | 14.5%
CCOC(=O)CSc1nnc(CNC(=O)Cc2ccccc2)n1-c1ccccc1OC | -1.32%
CC(C)CS(=O)(=O)C1CCN(C(=O)c2cccc(Oc3ccc(F)cc3)c2)CC1 | -1%
O=C(COc1ccc(Cl)cc1Cl)NCC(=O)N/N=C\c1cccs1 | -6%
CCSc1nnc(NC(=O)CSc2nnc(CNC(=O)c3cccs3)o2)s1 | -13%
CCOc1cc(-c2nnc(NC(=O)c3cc(Cl)ccc3Cl)o2)cc(OCC)c1OCC | 0%
Oc1ccc(CN2CCCC2)c2cccnc12 | 106% (active)
O=C(Oc1ccccc1[N+](=O)[O-])N(c1ccccc1)c1ccccc1 | 39% (active)

Compound | inhibition
CCOc1cc(/C=C2/N=C(c3ccc(C(C)(C)C)cc3)OC2=O)cc(Cl)c1OS(C)(=O)=O | 62.1% (active)
O=C(O)CNC(=O)CN1C(=O)S/C(=C\C=C\c2ccccc2)C1=O | -12%
COc1ccc(S(=O)(=O)NCCn2nc(-c3ccncc3)ccc2=O)cc1F | -6%
O=C1c2ccccc2C(=O)c2c1cccc2N1CCN(Cc2ccccc2)CC1 | 50.5%
O=[N+]([O-])c1cc(S(=O)(=O)N2CCCC2)ccc1NN=C1CCCC1 | 11.5%
C/C(=N\Nc1ccc(S(N)(=O)=O)cc1[N+](=O)[O-])c1cccs1 | inactive
O=C(Cn1nc(-n2ccc3ccccc32)ccc1=O)Nc1c[nH]c(=O)[nH]c1=O | -41%
CC(C)Sc1nc(N2CCCC2)c2cnn(CCNC(=O)c3cccs3)c2n1 | -8%
COc1ccc(NC(=O)NCc2ccc3c(c2)OCO3)c(OC)c1 | -0.59%
CSc1ccc(-c2ccccn2)nn1 | 148% (active)
O[C@H](c1ccncc1)c1c(-c2ccccc2)[nH]c2ccccc12 | 2%
COC(=O)N1CCc2c(sc(NC(=O)c3cccc(N4C(=O)CCC4=O)c3)c2C#N)C1 | -11%
CC(=O)Nc1nnc(Cc2ccc(F)cc2)o1 | 1%
CCc1nc(-c2ccc(N3CCN(C(=O)c4cc5cccc(OC)c5o4)CC3)nc2)no1 | -1%
CC1Oc2ccccc2OC1C(=O)N1CCN(c2nc3c(S(C)(=O)=O)cccc3s2)CC1 (stereo not given) | -4%
O=C(CSc1ccc(-c2ccc(-n3cccn3)cc2)nn1)Nc1ccc([N+](=O)[O-])cc1 | -0.41%
O=C(Nc1nncs1)c1ccc(S(=O)(=O)NC2CC2)cc1 | 0% and -28%
CN1CCc2cc(C(CNC(=O)C(=O)Nc3ccccc3F)N(C)C)ccc21 (stereo not given) | 14%
c1ccc(-c2nc(-c3cnccn3)n[nH]2)nc1 | 125% (active)
Cn1c(-c2ccc(F)cc2)cnc1SCC(=O)NNC(=O)Cc1ccccc1 | -3.92%

Compound | inhibition
O=C(Nc1cc2ccccc2cc1NC(=O)c1ccc(N2C(=O)CCC2=O)cc1)c1ccc(N2C(=O)CCC2=O)cc1 | 0%
COc1ccccc1-n1cnc2cc(NS(=O)(=O)c3ccccc3)ccc21 | 73.9% (active)
O=C(Cc1ccc(F)cc1)NCC1(c2ccsc2)CCCC1 | -6%
COc1ccc(S(=O)(=O)N2CCOCC2)cc1NC(=O)CSc1cc(C)ccc1C | 49.7% (active)
c1cncc(-c2nnc3sc(-c4cc5ccccc5o4)nn23)c1 | -28%
CCOc1ccc(-c2cn(S(=O)(=O)c3cccc4nsnc34)nc2N)cc1 | 40.5% (active)
Cc1cccc(N2CCN(C(=O)CCc3csc4nc(-c5ccccc5)cn34)CC2)c1 | -16%
Cc1ccc2c(c1)C1CN(C)CCC1N2S(=O)(=O)c1ccc(Oc2ccc([N+](=O)[O-])cc2)cc1 (stereo not given) | 17.5%
CCCN(CCC)C(=O)Cn1c(=O)c2ccccc2n2c(=S)sc(-c3cccc(C)c3)c12 | 7%
CC(NC(=O)c1ccccc1)C(c1ccccc1)N(C)C (stereo not given) | 25%
Cc1cc(C)c2nc(N(CCn3cccn3)C(=O)c3cc4ccccc4o3)sc2c1 | -1%
COc1cccc(C(=O)N2CC(c3nc(-c4ccccn4)no3)C2)c1 | -10%
CC1CCCC(C)N1N=Cc1ccc([N+](=O)[O-])cc1 (stereo not given) | 46.8% (active)
COc1cc(NS(=O)(=O)CCc2ccccc2)ccc1N1CCCC1=O | -16%
COc1ccccc1C(=O)N1CCN=C1SCc1cccnc1 | -0.73%
Cc1ccc(C(=O)Oc2ccc(C(=S)N3CCOCC3)cc2)cc1 | -12.7%
O=C1c2ccccc2NC(c2ccccn2)N1NS(=O)(=O)c1ccccc1 (stereo not given) | -13.5%
CCOc1ccccc1C(=O)N1CCN(c2ccc(-c3ccccn3)nn2)CC1 | 100% (active)
O=C(COc1ccccc1F)NNC(=O)c1ccc(N2CCCCC2)c([N+](=O)[O-])c1 | 13.6%
COC(=O)/C=C1\SC(=NNC(=O)c2ccccc2)NC1=O | -6.67%
